# This is part of a sample that, as a whole, favours compounds with a hit. Of some 83,000 tested, about 20% had one in any assay.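 Cell lines were cultured in 96-well plates, exposed to a single compound concentration, and assessed for percent growth 48 hours later.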 Unmarked numbers belong to inactive results. Activity calls are given as the source filed them. Rule for the calls: active = growth percent below 10; inactive = the rest.
# Legend:
# Experiment in all cases: NCI-60 one-dose screen, 48 h (100 = growth as untreated, 0 = no growth, -100 = all killed)
# Conditions in all cases: 10 µM unless noted
# SR leukemia = tested on: SR leukemia
# RPMI-8226 leukemia = tested on: RPMI-8226 leukemia
# OVCAR-8 ovarian = tested on: OVCAR-8 ovarian
# OVCAR-5 ovarian = tested on: OVCAR-5 ovarian
# OVCAR-4 ovarian = tested on: OVCAR-4 ovarian
# SK-OV-3 ovarian = tested on: SK-OV-3 ovarian
# IGROV1 ovarian = tested on: IGROV1 ovarian
# OVCAR-3 ovarian = tested on: OVCAR-3 ovarian
# HS 578T breast = tested on: HS 578T breast
# NCI/ADR-RES ovarian = tested on: NCI/ADR-RES ovarian
# T-47D breast = tested on: T-47D breast
# BT-549 breast = tested on: BT-549 breast
# MDA-MB-435 melanoma = tested on: MDA-MB-435 melanoma
# SW-620 colon = tested on: SW-620 colon
# MCF7 breast = tested on: MCF7 breast
# HCT-116 colon = tested on: HCT-116 colon
# HCC-2998 colon = tested on: HCC-2998 colon
# KM12 colon = tested on: KM12 colon
SMILES,growth (SR leukemia),growth (RPMI-8226 leukemia),growth (OVCAR-8 ovarian),growth (OVCAR-5 ovarian),growth (OVCAR-4 ovarian),growth (SK-OV-3 ovarian),growth (IGROV1 ovarian),growth (OVCAR-3 ovarian),growth (HS 578T breast),growth (NCI/ADR-RES ovarian),growth (T-47D breast),growth (BT-549 breast),growth (MDA-MB-435 melanoma),growth (SW-620 colon),growth (MCF7 breast),growth (HCT-116 colon),growth (HCC-2998 colon),growth (KM12 colon)
CCN1CCN(CCNc2nccc(-c3c(-c4cccc(OC)c4)nc4occn34)n2)S1(=O)=O,96.3%,96.2%,99.3%,130%,114%,92%,79.9%,107%,114%,109%,76.3%,111%,52.2%,132%,86.1%,99.8%,130%,100%
NC1=NN=C(N)C1=Cc1cc2ccccc2n2nnnc12,94.4%,105%,98.1%,108%,105%,91.7%,103%,105%,94.7%,105%,88.4%,94.7%,108%,98.2%,89.9%,104%,108%,105%
Oc1cccc(CCc2ccc(Oc3cc(CCc4cccc(O)c4)cc(O)c3O)cc2)c1,35.9%,39.5%,75.3%,107%,58.9%,94.8%,41.7%,63.8%,84.4%,82.1%,73%,82%,68.6%,79%,77.8%,73.2%,92%,81.5%
O=C1c2ccc3c4c(ccc(c24)C(=O)N1CCCNCc1ccccc1F)C(=O)N(CCCNCc1ccccc1F)C3=O,-37.8% (active),-32.2% (active),-17.4% (active),-23% (active),-98.4% (active),-21.8% (active),-57.7% (active),-63% (active),-23.7% (active),-18.4% (active),-27.9% (active),-85.4% (active),-74.3% (active),-73.3% (active),-80.5% (active),-37.7% (active),-93.1% (active),-76.1% (active)
CN(C)c1ccc(C2C(C#N)=C(/N=C/c3ccccc3)Oc3c2ccc2ccccc32)cc1 (stereo unspecified),17.7%,70.6%,89.6%,99.5%,97.4%,66.8%,49.8%,43.7%,66.7%,54.4%,83.1%,69.6%,4.53% (active),41%,54.3%,56.5%,104%,58.8%
O=C(c1nc2ccccc2[nH]1)C1C(c2ccc(Cl)cc2)C2CC3CCCC[C@H]3N2[C@@]12C(=O)Nc1cc(Cl)ccc12 (stereo partly specified),39%,16.8%,61.3%,56%,24.4%,71.4%,32%,35%,73.2%,50.5%,24.8%,80.8%,24.8%,33.2%,17.3%,23.4%,52%,45.8%
COc1cc(C2C3CC4CCCC[C@H]4N3[C@@]3(C(=O)Nc4cc(Cl)ccc43)C2C(=O)c2nc3ccccc3[nH]2)cc(OC)c1OC (stereo partly specified),38.3%,23.6%,70.7%,73.7%,56.3%,94.3%,62.1%,69.7%,74%,66.8%,36.3%,76%,53.1%,60.5%,30.4%,34.7%,69.9%,60.6%
COc1cc2nc(-c3ccc(C(F)(F)F)cc3)cc(OCCCN3CCOCC3)c2cc1OC,16.5%,10.8%,41.6%,45.8%,52.8%,70.3%,36.4%,61.6%,54.7%,40.4%,16.2%,30.5%,-26% (active),25.9%,44.4%,15.1%,43.4%,27.5%
Nc1n[nH]c2cccc(C#Cc3cccc(C(=O)Nc4cc(CN5CCOCC5)cc(C(F)(F)F)c4)c3)c12,35.6%,12.9%,28.9%,34.3%,33.1%,82.9%,7.98% (active),46.7%,10.2%,42.1%,37.1%,57.9%,23.4%,30.9%,44.2%,14.1%,45%,13.1%
O=C(/C(=C/c1ccc([N+](=O)[O-])cc1)SCc1ccc(F)cc1)c1ccc(F)cc1,6.69% (active),-28.7% (active),93.1%,97.9%,73.2%,103%,78%,82.9%,89.2%,77.1%,79.8%,98.2%,85%,-27.5% (active),9.8% (active),-25.2% (active),88.4%,59.8%
N#CC1=C(/N=C/c2ccccc2)Oc2c(ccc3ccccc23)C1c1ccc([N+](=O)[O-])cc1 (stereo unspecified),81%,92%,95%,101%,88.2%,86.9%,56.6%,86.4%,91.6%,95.6%,76.5%,103%,101%,93%,78.4%,92%,98.3%,97.6%
O=C1OC(Cc2ccccc2)C1c1ccccc1 (stereo unspecified),104%,109%,100%,98.9%,109%,121%,101%,110%,107%,105%,93.7%,95.1%,102%,107%,98.1%,90.8%,99.5%,101%
COC(=O)C1=C(C(=O)ON)[C@@H]2C=C[C@@]1([C@@H](Cc1ccccc1)Nc1ccccc1)O2,8.17% (active),21.7%,92.8%,89%,79.9%,107%,85.6%,-79.1% (active),109%,89.8%,-35.9% (active),118%,101%,-71.2% (active),90.8%,-77.7% (active),93.6%,96.5%
N#CC(C#N)=Cc1cc2ccccc2nc1Oc1ccc(C(F)(F)F)cc1,30.8%,3.66% (active),92.5%,102%,99.7%,88.6%,79.3%,101%,96.9%,92.5%,90.6%,96.2%,97%,74.5%,56.9%,89.8%,106%,88.5%
N#CC1C(C#N)C(C(=O)c2ccc(Br)cc2)N2c3ccccc3C=CC12 (stereo unspecified),34.9%,94.1%,90.9%,55.2%,43.7%,79.4%,39.7%,75.5%,77.6%,64.1%,49.3%,93.2%,16%,66.4%,13%,68.5%,50.7%,22.3%
NC(=NCCCOc1ccc(F)cc1)Nc1ccc(I)cc1,58%,64.8%,89.3%,89.9%,45.7%,81.8%,66.3%,80.5%,84.6%,81.5%,28.2%,74.8%,64.4%,67.1%,10%,58.7%,29.2%,87.8%
CC(=O)[C@@H]1CC[C@]2(CO)CC[C@]3(C)[C@H](CC[C@@H]4[C@@]5(C)CCCNC(C)(C)[C@@H]5CC[C@]43C)[C@@H]12,86.8%,98.6%,105%,102%,101%,122%,99.1%,97.2%,96.1%,96.4%,103%,101%,96.8%,103%,87.1%,94.3%,101%,101%

# Source: PubChem BioAssay (NCI)
